# Compounds with a hit are over-represented: about 3.4% of the library has one in this group of screens.
# PAFAH1B2 FP inh: PAFAH1B2 (human) inhibition | P68402 | recombinant PAFAH1B2, FP-rhodamine activity probe, fluorescence polarization | inhibition, % at 3.39 µM | 340,000 tested, 1.2% active;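 active = inhibition above the mean of all tested compounds plus 3 SD, cut at about 24% in these data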;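 note: 0% = enzyme with DMSO and 100% = wells lacking PAFAH1B2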
# pPAFAH FP inh: pPAFAH (human) enzyme inhibition; recombinant pPAFAH, FP-rhodamine probe fluorescence polarization; inhibition, % at 3.39 µM; 330,000 tested, 1.5% active; AID 463082;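 active = inhibition above the mean inhibition across the screen plus 3 SD, cut at about 25% in these data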;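 note: inhibitors block binding of the rhodamine activity-based probe so polarization drops; 0% = enzyme with DMSO and 100% = wells lacking pPAFAH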
# Target sequence (Q13093 whole entry, looked up): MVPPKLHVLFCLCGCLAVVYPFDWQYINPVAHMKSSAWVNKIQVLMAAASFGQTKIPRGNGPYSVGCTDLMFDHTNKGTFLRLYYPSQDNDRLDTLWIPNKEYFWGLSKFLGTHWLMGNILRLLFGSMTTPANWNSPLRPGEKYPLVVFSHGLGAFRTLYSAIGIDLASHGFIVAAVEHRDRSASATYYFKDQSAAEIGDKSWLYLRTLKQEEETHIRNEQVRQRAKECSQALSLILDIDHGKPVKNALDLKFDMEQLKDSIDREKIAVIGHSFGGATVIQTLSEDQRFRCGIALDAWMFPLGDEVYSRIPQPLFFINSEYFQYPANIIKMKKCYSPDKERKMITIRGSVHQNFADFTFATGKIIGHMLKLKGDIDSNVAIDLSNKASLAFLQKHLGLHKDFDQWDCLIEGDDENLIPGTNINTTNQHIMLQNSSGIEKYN
# PAFAH1B3 inh: blocks human PAF acetylhydrolase 1B catalytic subunit 3; Q15102; recombinant PAFAH1B3, FP-rhodamine probe, fluorescence polarization; inhibition, % at 3.39 µM; 340,000 tested, 0.28% active; AID 492972;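 active = inhibition above the screen-wide average of all tested compounds plus 3 SD, cut at about 25% in these data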;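 note: 0% = enzyme with DMSO only and 100% = wells lacking PAFAH1B3 protein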
# PAFAH2 inh: inhibitors of human PAFAH2; Q99487; AID 492956; recombinant PAFAH2, FP-rhodamine activity probe, fluorescence polarization; inhibition, % at 3.39 µM; 340,000 tested, 0.99% active;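 active = inhibition above the mean over all tested compounds plus 3 SD, cut at about 30% in these data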;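 note: inhibitors block probe labeling of enzyme so polarization drops; 0% = enzyme with DMSO and 100% = wells lacking PAFAH2 protein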
# PP5 inh: inhibitors of human protein phosphatase 5 (PP5); purified PP5c, OMFP substrate fluorescence; 320,000 tested, 0.18% active; inhibition, % at 6.7 µM; P53041;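 active = inhibition above the campaign's mean inhibition across all tested compounds plus 3 SD, cut at about 9.5% in these data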;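 note: 0% = DMSO only and 100% = 100 µM cantharidin control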
# PP1 counter: PP1-alpha (human) inhibition in PP5 counter-screen; 320,000 tested, 0.9% active; inhibition, % at 6.7 µM; purified PP1alpha, OMFP fluorescence; P62136;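 active = inhibition above the mean inhibition of all tested compounds plus 3 SD, computed separately for each screening campaign, cut at about 15% in these data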
# pPAFAH confirm: confirmation of human plasma PAF acetylhydrolase (pPAFAH) inhibitors. inhibition, % at 3.39 µM. 2,300 tested, 72% active. recombinant pPAFAH, FP-Rh probe fluorescence polarization. shares compounds with pPAFAH FP inh;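 active = mean inhibition of the triplicate above the hit cutoff set for the earlier primary screen, cut at about 25% in these data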;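 note: 0% = enzyme with DMSO and 100% = wells lacking pPAFAH enzyme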
# * = called active by the depositor; / = not tested or not shown.
SMILES,PAFAH1B2 FP inh,pPAFAH FP inh,PAFAH1B3 inh,PAFAH2 inh,PP5 inh,PP1 counter,pPAFAH confirm
O=C(COC(=O)/C=C/c1ccc2c(c1)OCO2)Nc1ccc(S(=O)(=O)N2CCCC2)cc1,-2,3,-7,-8,0,1,/
Cc1ccc(NC(=O)CSc2ncc(S(=O)(=O)c3ccccc3)c(=O)[nH]2)cc1C,4,1,4,21,2,1,/
c1cc2c(cc1C1CCCCC1)c1c3n2CCCNC3CCC1 (stereo unspecified),6,45*,5,4,4,7,20
COC(=O)c1ccc(/C(O)=C(\C#N)c2nc3ccccc3s2)cc1,23,9,4,8,0,-3,/
CN(C)S(=O)(=O)c1cc(NC(=O)COC(=O)CCc2ccccc2)ccc1Cl,8,8,-3,-2,2,0,/
COc1ccc(/C=N/NC(=O)c2cccnc2)c(C(=O)O)c1OC,3,4,9,8,0,4,/
COc1cccc(/C=N/NC(=S)NC2CC3CCC2C3)c1OC (stereo unspecified),6,3,-1,22,1,-8,/
COc1ccc(CCNC(=O)Cc2c(Cl)cccc2Cl)cc1,9,1,15,1,-4,-3,/
Cc1ccc(SCc2cc(=O)c3c(=O)n(-c4ccccc4)[nH]c3[nH]2)cc1,25*,46*,14,25,0,2,21
CCc1ccc(Nc2n[n+](-c3ccccc3)c(-c3ccc(OCc4ccccc4)cc3)s2)cc1,1,5,-5,-15,0,12,/
CCN1C(=O)C2C(c3ccccc3F)NC(Cc3ccc(O)cc3)(C(=O)OC)C2C1=O (stereo unspecified),7,48*,7,7,2,-1,2
N#Cc1c(NCCCO)nc(-c2ccccc2)c2c1CCCC2,8,36*,2,-2,-2,2,15
Cc1cc(C(=O)OCC(=O)NC2CC2)ccc1[N+](=O)[O-],9,14,7,23,0,-2,/
CC(=NNC(=S)N1CCN(c2ccccn2)CC1)c1nccs1,2,/,3,4,/,/,/
CCN(C(=O)COC(=O)c1ccc(Cl)cc1N)C1CCCCC1,4,4,7,1,-1,-3,/
NC(=O)c1ccsc1NC(=O)COC(=O)c1ccc([N+](=O)[O-])o1,-1,5,6,-1,0,3,/
Cc1ccc(/C(O)=C2/C(=O)C(=O)N(CC(=O)O)C2c2ccc([N+](=O)[O-])cc2)cc1 (stereo unspecified),7,37*,6,1,7,2,5
CSCCC(NC(=O)c1ccco1)C(=O)NC1CCCCCC1 (stereo unspecified),8,1,14,3,2,-3,/
C/C(N)=C(/C#N)C(=O)COC(=O)c1cc(C)n(-c2ccc(F)cc2)c1C,5,36*,7,7,-1,3,28*
Oc1ccc(-c2nc(-c3ccc(O)c(O)c3)cs2)cc1,0,49*,-4,0,3,1,38*
CC(=O)Nc1nc(C)c(-c2csc(Nc3cccc(C(C)=O)c3)n2)s1,10,38*,11,11,1,-3,37*
CN=CC1=C(O)c2ccccc2C1=O,1,4,5,-2,-1,-1,/
O=C(O)c1cccc(-c2ccccc2)c1O,0,/,6,-1,/,/,/
CC(=O)N1CCc2c(sc(NC(=O)CS(=O)(=O)c3ccc(F)cc3)c2C#N)C1,6,43*,14,12,-2,-3,7
O=C(Oc1ccc2ccc(=O)oc2c1)C1CCCCC1,-1,4,0,3,3,2,/
SMILES,PAFAH1B2 FP inh,pPAFAH FP inh,PAFAH1B3 inh,PAFAH2 inh,PP5 inh,PP1 counter,pPAFAH confirm
N#Cc1c(SCC(=O)Nc2cccc(C(F)(F)F)c2)sc2c(O)cc(=O)[nH]c12,11,40*,13,18,6,10,11
O=C(NCCNC(=O)Oc1cccc2ccccc12)Oc1cccc2ccccc12,-6,/,0,-2,/,/,/
COc1ccc(-c2sc3ccc(OC)cc3c2C#Cc2cncn2C)cc1,2,18,8,-13,/,/,/
Cc1cc(/C=C2\SC(=S)NC2=O)c(C)n1-c1cccc(O)c1,15,45*,8,20,4,8,49*
O=C(OCC(=O)N(CCc1ccccc1)Cc1ccccc1)c1ccc(F)c(S(=O)(=O)N2CCOCC2)c1,0,/,6,3,/,/,/
O=C(NCCc1ccccc1)c1ccc2c(=O)[nH]c3c(C(=O)NCC4CCCO4)sc(=S)n3c2c1 (stereo unspecified),50*,71*,30*,22,1,5,84*
COc1cccc2cc(C(=O)CS(=O)(=O)c3ccc(C(C)(C)C)cc3)c(=O)oc12,42*,52*,4,15,1,4,35*
COc1ccc2[nH]c(O)c(N=NC(=O)c3ccc(NS(=O)(=O)c4cccs4)cc3)c2c1,21,44*,32*,23,0,17*,39*
COC(=O)c1ccccc1NC(=O)CCC(=O)N1CCSc2ccccc21,9,41*,-2,1,2,-4,4
Cc1ccc(N=C2NC(=O)/C(=C/C=C/c3ccco3)S2)cc1,0,68*,13,21,1,7,33*
C/C(=N\NC(=O)c1ccc(-c2ccccc2)cc1)C1C(=O)c2ccccc2C1=O,29*,53*,20,20,1,11,67*
CCCCC1SC(N)=NC1=O (stereo unspecified),4,/,5,-7,/,/,/
Cc1cccc(/C=C/C(=O)c2cc(Br)ccc(=O)c2O)c1,3,50*,13,34*,1,18*,22
Oc1ccc(-c2cn3c(n2)SCC3)cc1,2,1,7,16,-2,-2,/
C/C(CC(=O)N1CCCC1)=N\NC(=O)c1cc2ccccc2cc1O,4,48*,7,12,3,6,15
Cc1ccc(/C=C/C(=O)O)cc1S(=O)(=O)Nc1ccccc1C(=O)O,3,-2,-2,7,2,-2,/
Cc1onc(-c2c(Cl)cccc2Cl)c1COC(=O)c1ccc(Cl)cc1,-5,-3,-3,2,1,0,/
COc1cccc2c1C(=O)c1c(O)c3c(c(O)c1C2=O)C[C@@](O)(C(=O)CO)C[C@@H]3O[C@H]1C[C@H](N)[C@@H](O)[C@H](C)O1,51*,60*,43*,55*,0,-2,45*
Cc1cccc2c1N(CCCOc1ccc(C(C)(C)C)cc1)C(=O)C2=O,-5,17,4,1,3,14,/
COCCN=c1scc(-c2cccs2)n1/N=C/c1ccc(O)c(O)c1O,-7,44*,-6,9,4,3,75*
